Results filed as inconclusive are left out. Activity calls are given as the source filed them. The call rests on the fitted dose curve; in most records, active means well fitted cell-killing curve with a large enough effect in the repeat runs; inconclusive means weak or mixed curves; inactive means flat fitted curve, though single readings scatter. Positions of bridges follow the written chain, without caps; N, C: chain ends. Non-standard residues stand in square brackets, D forms with d. Residues, ends and D or L forms follow the SMILES beside them. hArg = N=C(N)NCCCC[C@H](N)C(=O)O; Mpa = O=C(O)CCS
Experiment: qHTS RealTime-Glo MT Cell Viability Assay in HepG2 cells - 24 hour (AID 1224867); further: nearly all actives have a fitted effect of over 50% in size
Conditions: RealTime-Glo luminescence; series mostly up to 76.8 µM; activity change, negative = cytotoxicity: at the top concentration
From the text: U.S. Tox21 Program National Center for Advancing Translational Sciences [NCATS] NIH Chemical Genomics Center [NCGC] U.S. Environmental Protection Agency [EPA] National Institutes of Environmental Health Sciences [NIEHS] National Toxicology Program [NTP] U.S. Food and Drug Administration [FDA] Tox21 Assay Overview: Measure of cell viability is critical in the cell-base assay. Analysis of cell viability is necessary for the characterization of cell responses to cytotoxic drugs and environmental stress. A RealTime-Glo MT Cell Viability Assay to monitor cell viability in real time of continues cell culture during 40 hours of compound treatment was used to screen Tox21 10K library compounds in HepG2 cells. The RealTime-Glo MT Cell Viability Assay is a nonlytic, homogeneous, bioluminescent method to measure cell viability in real time using a simple, plate-based method. The assay involves adding NanoLuc luciferase and a cell-permeant prosubstrate to cells in culture. Viable cells reduce the proprietary prosubstrate to generate a substrate for NanoLuc luciferase. This substrate diffuses from cells into the surrounding culture medium, where it is rapidly used by the NanoLuc Enzyme to produce a luminescent signal. The signal correlates with the number of viable cells, making the assay well suited for cytotoxicity studies.
Tox21 Assay Protocol Summary: The mixture of HepG2 cell suspension and reagents were dispensed at 600cells/6 ul/well in 1536-well tissue culture treated black solid bottom plates using a Multidrop dispenser. After the assay plates were incubated at a 37 C/5% CO2 incubator for 5 hours, 23 nL of compounds dissolved in DMSO, positive and negative controls was transferred to the assay plate by a pintool work station. The plates were incubated at 37 C for 40 hours. The luminescence intensity were measured at 0h, 8h, 16h, 24h, 32h and 40h time points using ViewLux plate reader during compound treatment.
On the % scale 0 is the no-effect control and ±100 the full control effect.

| Structure (SMILES) | activity change, negative = cytotoxicity |
| --- | --- |
| OC1(c2ccc(Cl)cc2)CCNCC1 | 1.67% [at 35.3 µM] (inactive) |
| O=C1NC(c2ccccc2)(c2ccccc2)C(=O)N1COP(=O)(O)O | 0.652% [at 35.3 µM] (inactive) |
| Cc1ccc(N)cc1S(=O)(=O)O | 2.64% (inactive) |
| CCC(=O)CC | -0.0365% (inactive) |
| CC(C)NCC(O)c1ccc2ccccc2c1 (stereo not given) | 0.789% [at 35.3 µM] (inactive) |
| CC(C)CCOC(=O)c1ccccc1 | 2.28% (inactive) |
| NCCOCCN | 0.314% (inactive) |
| CC(C)c1ccc(C=O)cc1 | -0.475% (inactive) |
| CCCCCCCCCCOC(C)=O | 2.3% (inactive) |
| NCc1ccc(S(N)(=O)=O)cc1 | 0.0369% [at 35.3 µM] (inactive) |
| CC(=O)C1C(=O)C=C(C)OC1=O (stereo not given) | 2.74% (inactive) |
| CCCCCCCCCOC(=O)CCCCC(=O)OCCCCCCC | -1.52% (inactive) |
| OC[C@H]1O[C@@H](O[C@@H]2[C@@H](CO)O[C@](O)(CO)[C@H]2O)[C@H](O)[C@@H](O)[C@H]1O | 0.782% [at 35.3 µM] (inactive) |
| c1ccc(B(c2ccccc2)c2ccccc2)cc1 | -1.89% (inactive) |
| CCCCCCCCCOC(=O)c1ccccc1C(=O)OCCCCCCCCC | 4.06% (inactive) |
| CC(=O)O[Si](C)(OC(C)=O)OC(C)=O | 0.834% (inactive) |
| CCCCCC/C=C/C(=O)OC | 0.998% (inactive) |
| CC1CC(=O)CC(C)(C)C1 (stereo not given) | 2.27% (inactive) |
| COc1nc(N)nc2nc[nH]c12 | 0.956% (inactive) |
| CCCCOC(=O)C(C)O (stereo not given) | 0.36% (inactive) |

| Structure (SMILES) | activity change, negative = cytotoxicity |
| --- | --- |
| Cc1ccc(C(=O)O)cc1[N+](=O)[O-] | 0.445% (inactive) |
| CCC(=O)Oc1ccc2c(c1)CC[C@@H]1[C@@H]2CC[C@@]2(C)[C@H]1C[C@@H](OC(=O)CC)[C@@H]2OC(=O)CC | -8.37% [at 35.3 µM] (inactive) |
| CC1(C)Oc2ccc(C#N)cc2[C@@H](N2CCCC2=O)[C@@H]1O | 3.19% [at 35.3 µM] (inactive) |
| N[C@@H](CSCCCO)C(=O)O | 1.24% [at 15.8 µM] (inactive) |
| C=CCSSCCC | 2.93% (inactive) |
| CC(=O)CCc1ccc(OC(C)=O)cc1 | -2.61% (inactive) |
| CCc1occc(=O)c1O | 2.5% (inactive) |
| C=Cc1ccc(C(C)(C)C)cc1 | 0.939% (inactive) |
| COC(=O)/C=C\C(=O)O | 1.42% (inactive) |
| CC(C)COC(=O)c1ccccc1 | -0.627% (inactive) |
| Nc1nc(-c2ccccc2)c(Br)c(=O)[nH]1 | 1.39% [at 35.3 µM] (inactive) |
| NC(=O)[C@@H]1CSSCCC(=O)N[C@@H](CCCCN=C(N)N)C(=O)NCC(=O)N[C@@H](CC(=O)O)C(=O)N[C@@H](Cc2c[nH]c3ccccc23)C(=O)N2CCC[C@H]2C(=O)N1 ([Mpa][hArg]GDWPC-NH2; disulfide 1-7) | 1.16% [at 35.3 µM] (inactive) |
| C=C(C)[C@@H]1CC=C(C)C(=O)C1 | -0.229% (inactive) |
| Cc1c(NC(=O)c2cccnc2)c(=O)n(-c2ccccc2)n1C | 0.851% [at 35.3 µM] (inactive) |
| CC(C)Cn1cnc2c1c(=O)n(C)c(=O)n2C | 1.01% [at 35.3 µM] (inactive) |
| O=C=NCC1CCCC(CN=C=O)C1 (stereo not given) | -1.34% (inactive) |
| Cc1ccccc1C(N)=O | 1.8% (inactive) |
| C=CC(=O)OCC1CCCO1 (stereo not given) | 1.66% (inactive) |
| Cn1nnc2c(C(N)=O)ncn2c1=O | 0.279% [at 35.3 µM] (inactive) |
| O=C1CCC(=O)N1Cl | 2.24% (inactive) |

Source: PubChem BioAssay (Tox21)
